# From PubChem BioAssay (Tox21)
# Unmarked numbers belong to inactive results. Records with an inconclusive call do not appear. A call without a number means that no potency is given here. Activity calls are given as the source filed them. Unless noted, calls come from the whole dose curve; as a rule, active = well fitted curve in the direction sought with a large enough effect in the repeat runs; inconclusive = weak or mixed curves; inactive = no such curve, though single readings can be large; an effect the other way counts as inactive or inconclusive.
# Columns and labels:
# [1] = qHTS assay for small molecules that induce genotoxicity in human embryonic kidney cells expressing luciferase-tagged ATAD5 (AID 651632); note: nearly all actives have a fitted effect of over 15% in size; note: potency is the fitted concentration of half-maximal effect
# Outline: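 DMSO vehicle served as the control. HEK293T reporter cells, 16 hr at 37C, then 30 min Amplite at room temperature; ATAD5 induction is measured as luciferase activity.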
# [2] = qHTS assay for small molecule agonists of the p53 signaling pathway - cell viability (AID 651633; calls by dose curve; note: nearly all actives have a fitted effect of over 30% in size; note: potency is the fitted concentration of half-maximal effect)
# Outline: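 Viability counter-read: CellTiter-Glo luminescence (30 min, room temperature) in the same p53RE-bla plates. These plates had been exposed to compounds for 16 h at 37 C.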
# [3] = qHTS assay for small molecules that induce genotoxicity in human embryonic kidney cells expressing luciferase-tagged ATAD5 - cell viability (AID 651634; calls by dose curve; note: nearly all actives have a fitted effect of over 25% in size; note: potency is the fitted concentration of half-maximal effect)
# Outline: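 Here HEK293T cells with the ATAD5 luciferase reporter are incubated with test compounds for 15.5 hr, and cytotoxicity is then gauged by measuring protease activity in live cells using fluorescence.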
# [4] = qHTS assay to test for compound auto fluorescence at 590 nm (red) in HepG2 cells (AID 720674)
# Outline: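 We screened compounds on adherent HepG2 cells, incubating them for an hour at 37 C in 5% CO2 before reading emission at 590 nm under 540 nm excitation; values reflect equivalence to Rose Bengal sodium fluorescence.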
# [5] = qHTS assay to test for compound auto fluorescence at 460 nm (blue) in HEK293 cells (AID 720678)
# Outline: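 After cell attachment (4-5 hr, 37C), compounds were pinned onto HEK293 monolayers in 10% dialyzed FBS medium. The blue channel (405/460 nm) was read following overnight culture. Equivalency was calculated against triamterene.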
# [6] = qHTS assay to test for compound auto fluorescence at 590 nm (red) in HEK293 cells (AID 720679)
# Outline: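 Plates of HEK293 cells (10% dialyzed FBS) are treated with 23 nL compound or DMSO vehicle after a 4-5 hr attachment period, incubated overnight at 37C, and read for red fluorescence at 540/590nm.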
# [7] = qHTS assay to test for compound auto fluorescence at 460 nm (blue) in HEK293 cell free culture (AID 720681)
# Outline: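 Blue fluorescence (Ex 405/Em 460 nm, triamterene-equivalent) was read immediately after pin transfer of compound or DMSO into medium (DMEM, 10% FBS) without cells.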
# [8] = qHTS assay to test for compound auto fluorescence at 535 nm (green) in HEK293 cell free culture (AID 720682)
# Outline: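 Green-label autofluorescence (485 nm excitation, 535 nm emission) measured on compound added to cell-free culture medium (DMEM, 10% FBS). Output is expressed relative to fluorescein.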
# [9] = qHTS assay to identify small molecule antagonists of the glucocorticoid receptor (GR) signaling pathway - cell viability counter screen (AID 720693); note: nearly all actives have a fitted effect of over 55% in size; note: potency is the fitted concentration of half-maximal effect
# [10] = qHTS assay to identify small molecule antagonists of the androgen receptor (AR) signaling pathway using the MDA cell line - cell viability counter screen (AID 743041; note: nearly all actives have a fitted effect of over 45% in size; note: potency is the fitted concentration of half-maximal effect)
# Outline: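 Viability read by CellTiter-Fluor fluorescence in the same wells as the antagonist screen, added after 15.5 h of a 16 h, 37C exposure. Human breast carcinoma MDA-kb2 AR-luc cells, compounds co-dosed with agonist R1881.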
# [11] = qHTS assay to identify small molecule antagonists of the estrogen receptor alpha (ER-alpha) signaling pathway - cell viability counter screen (AID 743074; calls by dose curve;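 note: HEK293 cells carrying ER-alpha-UAS-bla reporter stimulated with 17beta-estradiol; nearly all actives have a fitted effect of over 45% in size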; note: potency is the fitted concentration of half-maximal effect)
# [12] = qHTS assay to identify small molecule antagonists of the estrogen receptor alpha (ER-alpha) signaling pathway using the BG1 cell line - cell viability counter screen (AID 743081);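 note: compound given together with 17beta-estradiol as the ER stimulus; nearly all actives have a fitted effect of over 45% in size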; note: potency is the fitted concentration of half-maximal effect
# [13] = qHTS assay to identify aromatase inhibitors - cell viability counter screen (AID 743084);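 note: cells stimulated with testosterone during compound exposure; nearly all actives have a fitted effect of over 55% in size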; note: potency is the fitted concentration of half-maximal effect
# [14] = qHTS assay to identify small molecule that activate the aryl hydrocarbon receptor (AhR) signaling pathway - cell viability counter screen (AID 743086); note: nearly all actives have a fitted effect of over 45% in size; note: potency is the fitted concentration of half-maximal effect
# Outline: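 Cytotoxicity counter screen: CellTiter-Fluor signal (30 min, 37 C) in 4000 HepG2 cells/well carrying the DRE-luciferase reporter, following 24 h compound exposure at 37 C.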
# [15] = qHTS assay to identify small molecule phospholipidosis (PLD) inducers (AID 1259344; active = well fitted curve in the direction sought with a large enough effect; an effect the other way counts as inactive or inconclusive)
# Outline: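 Phospholipid accumulation was scored by imaging: fixed, Hoechst-counterstained HepG2 cells stained with LipidTOX Red after 24 h compound exposure at 37 C. Read-outs were pit count and pit intensity per well or per cell, with amiodarone and DMSO controls.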
# [16] = target: Nuclear receptor subfamily 1 group I member 2 (Rattus norvegicus) (UniProt Q9R1A7); experiment: Rat pregnane X receptor (rPXR) activation by small molecules, qHTS assay (AID 1346983); details: rPXR luciferase reporter cells, One-Glo luminescence, 24 h; max activation: active compounds read high; note: nearly all actives have a fitted effect of over 20% in size; note: potency is the fitted concentration of half-maximal effect
# Nuclear receptor subfamily 1 group I member 2 (Rattus norvegicus), sequence (Q9R1A7 whole entry, looked up): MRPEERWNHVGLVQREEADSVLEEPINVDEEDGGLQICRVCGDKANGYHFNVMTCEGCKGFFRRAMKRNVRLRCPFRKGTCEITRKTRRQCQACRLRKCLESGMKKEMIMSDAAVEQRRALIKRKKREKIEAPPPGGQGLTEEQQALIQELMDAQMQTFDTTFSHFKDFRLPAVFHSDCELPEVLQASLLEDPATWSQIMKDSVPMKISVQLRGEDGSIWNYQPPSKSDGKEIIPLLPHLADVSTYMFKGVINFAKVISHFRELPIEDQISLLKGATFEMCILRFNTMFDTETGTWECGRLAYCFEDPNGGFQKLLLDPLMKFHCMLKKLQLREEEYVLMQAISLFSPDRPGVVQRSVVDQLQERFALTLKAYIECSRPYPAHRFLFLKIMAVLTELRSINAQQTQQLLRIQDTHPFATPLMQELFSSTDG
# Outline: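 Luminescent readout (One-Glo luciferase, 30 min room temperature) followed 24 hr compound treatment at 37 C of rPXR cells plated 2,000 per well and preincubated 5hr; qHTS format with compounds delivered in DMSO.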
# [17] = target: Nuclear receptor subfamily 1 group I member 2 (Homo sapiens) (UniProt O75469); experiment: CYP3A4 induction through human pregnane X receptor (PXR) by small molecules, qHTS assay (AID 1346984); note: nearly all actives have a fitted effect of over 40% in size; note: potency is the fitted concentration of half-maximal effect
# Outline: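 Cells (DPX-2; HepG2 with PXR element plus CYP3A4-promoter luciferase) settled 5hr, then were treated 24hr at 37C. A 3hr, 3uM-final Luciferin-IPA step preceded luminescence measurement with One-Glo.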
# [18] = qHTS assay for small molecule disruptors of the mitochondrial membrane potential - cell viability (AID 720634; calls by dose curve; note: nearly all actives have a fitted effect of over 20% in size; note: potency is the fitted concentration of half-maximal effect)
# Outline: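 Viability of HepG2 cells is scored from ATP content by luminescence; cells are exposed to compound for 1 hr at 37 C and 5% CO2, then dosed with m-MPI dye before the CellTiter-Glo reagent.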
# [19] = system: thyroid hormone receptor (rat, GH3 cells); experiment: qHTS assay to identify small molecule agonists of the thyroid receptor (TR) signaling pathway (AID 743066; calls by dose curve)
# Aromatase (Homo sapiens) = Aromatase (Homo sapiens) (UniProt P11511); experiment: qHTS assay to identify aromatase inhibitors (AID 743083); note: nearly all actives have a fitted effect of over 55% in size; note: potency is the fitted concentration of half-maximal effect
# Aromatase (Homo sapiens), sequence (P11511 whole entry, looked up): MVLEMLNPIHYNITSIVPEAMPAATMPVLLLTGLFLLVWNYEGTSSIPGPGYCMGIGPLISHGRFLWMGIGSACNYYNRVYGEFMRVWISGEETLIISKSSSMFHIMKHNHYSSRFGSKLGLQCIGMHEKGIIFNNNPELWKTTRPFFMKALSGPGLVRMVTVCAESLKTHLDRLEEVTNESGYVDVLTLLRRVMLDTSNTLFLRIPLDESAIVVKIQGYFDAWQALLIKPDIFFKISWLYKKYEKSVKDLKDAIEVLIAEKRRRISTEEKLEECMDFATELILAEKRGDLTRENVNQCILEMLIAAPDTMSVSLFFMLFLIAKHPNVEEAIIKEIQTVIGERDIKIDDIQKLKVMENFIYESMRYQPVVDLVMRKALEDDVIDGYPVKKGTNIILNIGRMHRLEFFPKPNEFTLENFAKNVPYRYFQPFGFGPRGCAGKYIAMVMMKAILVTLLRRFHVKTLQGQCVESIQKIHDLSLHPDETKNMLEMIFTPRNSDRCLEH
structure (smiles),measurement,setting,value
CCCCCc1cc(O)c2c(c1)OC(C)(C)[C@@H]1CCC(C)=C[C@@H]21,Potency,[1],inactive
same,Potency,[2],23.7 µM (active)
same,Potency,[3],inactive
same,outcome,[4],inactive
same,Potency,[5],inactive
same,outcome,[6],inactive
same,Potency,[7],inactive
same,Potency,[8],inactive
same,Potency,[9],23.9 µM (active)
same,Potency,[10],inactive
same,Potency,[11],inactive
same,Potency,[12],inactive
same,Potency,[13],inactive
same,Potency,[14],inactive
same,Potency,[15],inactive
same,max activation,[16],-3.2%
same,Potency,[17],inactive
CCCCCCC(=O)O[C@H]1CC[C@H]2[C@@H]3CC[C@H]4CC(=O)C=C(C)[C@]4(C)[C@H]3CC[C@]12C,Potency,[1],inactive
same,Potency,[3],inactive
same,Potency,[18],inactive
same,outcome,[4],inactive
same,Potency,[5],inactive
same,outcome,[6],inactive
same,Potency,[7],inactive
same,Potency,[8],inactive
same,Potency,[9],inactive
same,Potency,[10],inactive
same,Potency,[19],inactive
same,Potency,[12],inactive
same,Potency,Aromatase (Homo sapiens),inactive
same,Potency,[13],inactive
same,Potency,[14],inactive
same,Potency,[15],inactive
same,max activation,[16],-2.7%
same,Potency,[17],inactive
CCC1C(C)=NN=C(c2ccc(OC)c(OC)c2)c2cc(OC)c(OC)cc21 (stereo unspecified),Potency,[2],inactive
same,Potency,[3],inactive
same,Potency,[18],inactive
same,outcome,[4],inactive
same,Potency,[5],inactive
same,outcome,[6],inactive
same,Potency,[7],inactive
same,Potency,[8],inactive
same,Potency,[10],inactive
same,Potency,[19],inactive
same,Potency,[11],inactive
same,Potency,[12],inactive
same,Potency,Aromatase (Homo sapiens),inactive
same,Potency,[13],inactive
same,Potency,[14],inactive
same,Potency,[15],inactive
same,max activation,[16],-0.64%
same,Potency,[17],inactive
CN(C)CCCCCCN(C)C (tested in a mixture with another compound),Potency,[2],inactive
same,Potency,[3],inactive
same,Potency,[18],inactive
same,outcome,[4],inactive
same,Potency,[5],inactive
same,outcome,[6],inactive
same,Potency,[7],inactive
same,Potency,[8],inactive
same,Potency,[9],inactive
same,Potency,[10],inactive
same,Potency,[19],inactive
same,Potency,[12],inactive
same,Potency,Aromatase (Homo sapiens),inactive
same,Potency,[13],inactive
same,Potency,[14],inactive
same,Potency,[15],inactive
same,max activation,[16],-5.32%
COC([CH2][Hg])CNC(=O)c1ccccc1OCC(=O)O (stereo unspecified),Potency,[2],inactive
same,Potency,[18],inactive
same,outcome,[4],inactive
same,Potency,[5],inactive
same,outcome,[6],inactive
same,Potency,[7],inactive
same,Potency,[8],inactive
same,Potency,[9],inactive
same,Potency,[10],inactive
same,Potency,[11],inactive
same,Potency,[12],inactive
same,Potency,Aromatase (Homo sapiens),inactive
same,Potency,[13],inactive
same,Potency,[14],inactive
same,Potency,[15],inactive
same,max activation,[16],7.87%
same,Potency,[17],inactive
CN1CCCC(=C(c2cccs2)c2cccs2)C1,Potency,[1],inactive
same,Potency,[2],inactive
same,Potency,[3],inactive
same,Potency,[18],inactive
same,outcome,[4],inactive
same,Potency,[5],inactive
same,outcome,[6],inactive
same,Potency,[7],inactive
same,Potency,[8],inactive
same,Potency,[9],inactive
same,Potency,[10],inactive
same,Potency,[19],inactive
same,Potency,[11],inactive
same,Potency,[12],inactive
same,Potency,Aromatase (Homo sapiens),inactive
same,Potency,[13],inactive
same,Potency,[14],inactive
same,Potency,[15],inactive
same,max activation,[16],-1%
same,Potency,[17],inactive
O=C1C=C2C=C[C@@H]3C[C@@]2(O1)[C@H]1CCCCN31,Potency,[1],6.68 µM (active)
same,Potency,[2],inactive
same,Potency,[3],18.8 µM (active)
same,Potency,[18],inactive
same,outcome,[4],inactive
same,Potency,[5],inactive
same,outcome,[6],inactive
same,Potency,[7],inactive
same,Potency,[8],inactive
same,Potency,[9],inactive
same,Potency,[19],inactive
same,Potency,[11],inactive
same,Potency,Aromatase (Homo sapiens),13.3 µM (active)
same,Potency,[13],23.7 µM (active)
same,Potency,[14],15 µM (active)
same,Potency,[15],inactive
same,max activation,[16],-20.5%
same,Potency,[17],inactive
C=C[C@H]1CN2CC[C@H]1C[C@@H]2[C@@H](O)c1ccnc2ccccc12,Potency,[1],inactive
same,Potency,[3],inactive
same,Potency,[18],inactive
same,outcome,[4],inactive
same,Potency,[5],inactive
same,outcome,[6],inactive
same,Potency,[7],inactive
same,Potency,[8],inactive
same,Potency,[9],inactive
same,Potency,[10],inactive
same,Potency,[19],inactive
same,Potency,[11],inactive
same,Potency,[12],inactive
same,Potency,Aromatase (Homo sapiens),inactive
same,Potency,[13],inactive
same,Potency,[14],inactive
same,Potency,[15],inactive
same,max activation,[16],-2.95%
same,Potency,[17],inactive
C/C(=C\c1csc(C)n1)[C@@H]1C[C@@H]2O[C@]2(C)CCC[C@H](C)[C@H](O)[C@@H](C)C(=O)C(C)(C)[C@@H](O)CC(=O)O1,Potency,[1],inactive
same,Potency,[2],inactive
same,Potency,[18],inactive
same,outcome,[4],inactive
same,Potency,[5],inactive
same,outcome,[6],inactive
same,Potency,[7],inactive
same,Potency,[8],inactive
same,Potency,[9],inactive
same,Potency,[10],inactive
same,Potency,[19],inactive
same,Potency,[12],inactive
same,Potency,Aromatase (Homo sapiens),inactive
same,Potency,[13],inactive
same,Potency,[14],inactive
same,Potency,[15],inactive
same,Potency,[16],10 µM (active)
same,Potency,[17],inactive
C#CCN1CC(=O)N(COC(=O)C2C(C=C(C)C)C2(C)C)C1=O (stereo unspecified),Potency,[1],inactive
same,Potency,[2],inactive
same,Potency,[3],inactive
same,Potency,[18],inactive
same,outcome,[4],inactive
same,Potency,[5],inactive
same,outcome,[6],inactive
same,Potency,[7],inactive
same,Potency,[8],inactive
same,Potency,[9],inactive
same,Potency,[10],inactive
same,Potency,[19],inactive
same,Potency,[11],inactive
same,Potency,[12],inactive
same,Potency,Aromatase (Homo sapiens),inactive
same,Potency,[13],inactive
same,Potency,[14],inactive
same,Potency,[15],inactive
same,max activation,[16],7.13%
[H+].[H+].[Hg+2].[O-]B([O-])[O-].[c-]1ccccc1,Potency,[2],0.668 µM (active)
same,Potency,[3],9.44 µM (active)
same,Potency,[18],13.3 µM (active)
same,outcome,[4],inactive
same,Potency,[5],inactive
same,outcome,[6],inactive
same,Potency,[7],inactive
same,Potency,[8],inactive
same,Potency,[9],2.68 µM (active)
same,Potency,[10],13.3 µM (active)
same,Potency,[11],6.01 µM (active)
same,Potency,[12],5.31 µM (active)
same,Potency,Aromatase (Homo sapiens),7.5 µM (active)
same,Potency,[13],10.6 µM (active)
same,Potency,[14],21.1 µM (active)
same,Potency,[15],inactive
same,max activation,[16],-22%
same,Potency,[17],inactive
CCC1(c2ccccc2)C(=O)NC(=O)N(C(=O)c2ccccc2)C1=O (stereo unspecified),Potency,[1],inactive
same,Potency,[2],inactive
same,Potency,[3],inactive
same,Potency,[18],inactive
same,outcome,[4],inactive
same,Potency,[5],inactive
same,outcome,[6],inactive
same,Potency,[7],inactive
same,Potency,[8],inactive
same,Potency,[9],inactive
same,Potency,[10],inactive
same,Potency,[19],inactive
same,Potency,[11],inactive
same,Potency,Aromatase (Homo sapiens),inactive
same,Potency,[13],inactive
same,Potency,[14],inactive
same,Potency,[15],inactive
same,max activation,[16],-3.53%
same,Potency,[17],28.2 µM (active)
CC(C)CCC(=O)O[C@H]1CC[C@H]2[C@@H]3CCC4=CC(=O)CC[C@]4(C)[C@H]3CC[C@]12C,Potency,[1],inactive
same,Potency,[3],inactive
same,Potency,[18],inactive
same,outcome,[4],inactive
same,Potency,[5],inactive
same,outcome,[6],inactive
same,Potency,[7],inactive
same,Potency,[8],inactive
same,Potency,[10],inactive
same,Potency,[19],inactive
same,Potency,[11],inactive
same,Potency,[12],inactive
same,Potency,Aromatase (Homo sapiens),inactive
same,Potency,[13],inactive
same,Potency,[14],inactive
same,Potency,[15],inactive
same,max activation,[16],2.99%
same,Potency,[17],inactive
